HT1080 IDH1KD tx – kills HT-1080 cells with IDH1 knockdown; HT-1080 IDH1 knockdown viability, ATP luminescence, 48 h; Potency, µM (series often up to 46.1 µM), actives largely listed as cytotoxic; 2% of 360,000 active; AID 686971
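Assay cells: HT-1080 with IDH1 knockdown, 750 per well, RPMI/5% FBS. Exposure: 48 h at 37 °C following 2 h pre-incubation. Read: CellTiter-Glo luminescence; fitted concentration-response, curve class assigned.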
DT40 TDP1 CPT – growth inhibition of DT40 Tdp1-/-;hTDP1 cells with camptothecin (screen for TDP1 inhibitors) | chicken DT40 Tdp1-/-;hTDP1 cells + 20 nM CPT, ATP luminescence, 48 h | Potency, µM (titrated, usually from 46.2 µM), most hits filed as inhibitors | 12% of 420,000 active | AID 686979; also: nearly all actives have a fitted effect of over 55% in size
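Chicken DT40 Tdp1-/- cells stably complemented with human TDP1 were seeded at 400 cells/well in medium containing 20 nM camptothecin, exposed to pin-transferred compounds, and grown at 37 °C for at least 48 hr. Viability was read as ATP luminescence.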
TGFb inhibitor – inhibitors of TGF-b signaling; Potency, µM (series often up to 46.1 µM), actives largely listed as inhibitors; AID 588855; 1.2% of 410,000 active; HepG2 CAGA-GFP TGF-b/SMAD3 reporter, GFP fluorescence, 18 h; TGF-beta stimulated, 500 pg/mL final; also: nearly all actives have a fitted effect of over 65% in size
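Using HEPG2 CAGA-GFP reporter cells at 1000 cells/well, we pinned test compounds, stimulated with recombinant TGF-beta (500 pg/mL final) and measured total well GFP after 18 h.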
HepG2 viability – HepG2 cytotoxicity, counter-screen for TGF-b inhibitors. 0.76% of 410,000 active. Potency, µM (titrated, usually from 46.1 µM), most hits filed as cytotoxic. HepG2 CAGA-GFP viability, ATP luminescence, 18 h
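HepG2 CAGA-GFP cells (1000/well, DMEM with 1% FBS) received compound, then TGF-beta at 500 pg/mL final, and were incubated 18 hours at 37 degrees C. Viability was read by CellTiter-Glo luminescence. Media-only wells were set as complete cell-killing and DMSO as no toxicity.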
HT1080-NT tox – kills 2HG-producing HT-1080-NT fibrosarcoma cells; HT-1080-NT fibrosarcoma viability, CellTiter-Glo ATP luminescence, 48 h; Potency, µM (doses to about 46.1 µM), usual class: cytotoxic; 1.6% of 360,000 active; AID 686970;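 also: NT is the 2HG producing partner of a matched IDH1 knockdown line; nearly all actives have a fitted effect of over 55% in size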
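750 cells/well, RPMI + 5% FBS; 2 h settle, compound pin-transfer, 48 h at 37 degrees C. CellTiter-Glo 10 min RT, luminescence. Normalized to DMSO and media-only wells.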
DT40 TDP1 no CPT – qHTS for Inhibitors of human tyrosyl-DNA phosphodiesterase 1 (TDP1): qHTS in cells in absence of CPT; DT40 Tdp1-/- hTDP1 cells, no CPT, ATP luminescence, 48 h; 15% of 420,000 active; Potency, µM (doses to about 46.2 µM), actives largely listed as inhibitors; AID 686978, 2013; also: nearly all actives have a fitted effect of over 55% in size
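Camptothecin absent (DMSO only). Human TDP1-complemented DT40 knockout cells, 400 cells/well, 37 °C for minimum 48 hr; ATP measured via CellTiter-Glo, 30 min dark incubation, luminescence.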
Numbers stand for hits; i = inactive; ? = inconclusive; nt = no result given; [ ] = remark or other dose. Shown are actives, neighbours in structure and some others; about 17% of the full set was active somewhere. Calls follow the shape of the dose curve; as a rule, active = well fitted curve in the direction sought with a large enough effect; inconclusive = small, poorly fitted or top-dose-only effect, or another doubt; inactive = no such curve, though single readings can be large; an effect the other way counts as inactive or inconclusive.

SMILES | HT1080 IDH1KD tx | DT40 TDP1 CPT | TGFb inhibitor | HepG2 viability | HT1080-NT tox | DT40 TDP1 no CPT
Cc1ccc(OCC(=O)Nc2ccc3nc(SCCOc4ccccc4)sc3c2)cc1 | nt | ? | i | i | nt | 10.3µM
CCCCn1c(SCc2nnc(-c3ccccc3)o2)nc2c1c(=O)n(C)c(=O)n2C | i | 15µM | i | i | i | 10µM
Cc1nc(NCc2ccccc2)c2cc[nH]c2n1 | i | ? | i | i | i | 12µM
CCN1CCN(S(=O)(=O)c2ccc(Cl)c(C(=O)Nc3ccccc3N3CCCCC3)c2)CC1 | ? | 16µM | ? | i | ? | 26µM
O=C1CC(c2ccsc2)c2ccc3ccccc3c2N1 (stereo not drawn) | i | i | i | i | i | ?
CCOC(=O)N1CCN(S(=O)(=O)N2CCCC(C(=O)NCc3cc(OC)ccc3OC)C2)CC1 (stereo not drawn) | i | ? | i | i | i | ?
O=C(N/N=C/c1cccc2ccccc12)c1cccnc1 | i | i | ? | i | i | i
CC(=O)N1C(=O)/C(=C2\SC(=S)N(NS(=O)(=O)c3ccc(C)cc3)C2=O)c2ccccc21 | i | i | i | i | i | i
CCOC(=O)N1CCN(S(=O)(=O)c2ccc(C)cc2)CC1 | i | i | ? | i | i | i
COC(=O)C[C@H]1c2cc(C(F)(F)F)ccc2S(=O)(=O)N1C(C)C | nt | i | i | i | nt | ?
COc1cccc(C(=O)Nc2ccc3nc(N4CCC(C)CC4)cc(C)c3c2)c1 | nt | 12µM | ? | i | nt | 21µM
COc1cccc(C(C)(O)c2nc(-c3cccc4cccnc34)cs2)c1 (stereo not drawn) | i | ? | i | i | i | ?
COc1cc(Nc2ncc3c(n2)CCN(Cc2cc(Br)cs2)C3)cc(OC)c1 | nt | 16µM | ? | i | nt | 23µM
COc1ccc(Oc2nc3c(c(=O)n(C)c(=O)n3C)n2Cc2ccccc2)cc1 | i | ? | i | i | i | i
CCN(CC(=O)Nc1cc(Cl)ccc1C)CC(=O)NC1CC1 | i | i | i | i | i | i
CCOC(=O)N1CC=C2C(C#N)=C(N)C(C#N)(C#N)[C@H](c3ccccc3OCC)[C@H]2C1 | ? | ? | i | i | ? | ?
CC1CCCCN1S(=O)(=O)c1ccc(C(=O)Nc2nnc(-c3ccco3)o2)cc1 (stereo not drawn) | i | 14.6µM | ? | i | i | 25.9µM
CCN(c1ccccc1)S(=O)(=O)c1ccc(F)c(C(=O)Nc2ccc(C)cc2)c1 | nt | 9.2µM | i | i | nt | 12µM
CC(NC(=O)CN(Cc1ccccc1)S(=O)(=O)c1ccccc1)c1cccnc1 (stereo not drawn) | i | i | i | i | i | i
O=C(c1ccc(-c2cccc(Cl)c2)o1)N1CCN(c2ccc([N+](=O)[O-])cc2)CC1 | i | ? | i | i | i | 20.6µM

Bioassay records (PubChem)
